Source: PubChem BioAssay (NCI)
Compounds without any hit were thinned out: in the full panel of roughly 79,000, 15% have a hit. Unmarked numbers belong to inactive results. Calls of active or inactive are those of the source. Cut-off read from the data, not from the text of the source: active = growth inhibition above about 70%; inactive = the rest.

assay: NCI Yeast Anticancer Drug Screen. Data for the rad50 strain (AID 155);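 note: 0% = growth of vehicle-only cultures of the same strain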; conditions: S. cerevisiae rad50 strain growth inhibition; at 33.0 µM; hits give high values
Outline: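 Vehicle-treated cultures provide the reference for the growth inhibition reported for compound-exposed, repair-deficient yeast.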

Compound | growth inhibition
Cc1cccc2c(C(O)CBr)cc(-c3ccc(Cl)cc3)nc12 (stereo not given) | 96% (active)
CN(C)C[C@H]1CC[C@@H](CN(C)C)C1=O | 37%
CC1=C(SCCO)C(=O)c2ccccc2C1=O | 37%
COC(=O)CCNc1c2ccccc2nc2cccc([N+](=O)[O-])c12 | 97% (active)
CC(/C=C/c1ccc2c(c1)OCO2)[N+](=O)[O-] (stereo not given) | 99% (active)
COC(=O)C1=C(C)NC(C)=C(C(=O)OCCCN2CCC(c3ccccc3)(c3ccccc3)CC2)C1c1cccc([N+](=O)[O-])c1 (stereo not given) | 95% (active)
CCOC(=O)c1cnc2c(C(F)(F)F)cccc2c1N=[N+]=[N-] | 42%
O=[N+]([O-])c1cc2no[n+]([O-])c2cc1N1CCCCC1 | 96% (active)
COC(=O)c1ccc(NCC2=CC(=O)C=CC2=O)cc1O | 95% (active)
CCCCCCCCNC(=O)C1=C(C)NC(C)=C(C(=O)NCCCCCCCC)C1 | -3%
S=C(Nc1ccc(Cl)c(Cl)c1)SCc1ccc2c(c1)OCO2 | 99% (active)
O=S(=O)(CCCl)c1ccccc1Cl | 94% (active)
Nc1ccccc1CC(O)C(=O)O (stereo not given) | 85% (active)
CN(C)c1ccc(Sc2ccc3nc(N)nc(N)c3c2)cc1 | 5%
CC(C)C1=CCC2C(=C1)CCC1C(C)(C(=O)O)CCCC21C (stereo not given) (tested in a mixture with another compound) | 41%
Cc1ccc(S(=O)(=O)Oc2cc(Cl)c(Cl)cc2Cl)cc1 | 3%
CSC(=S)Nc1cc(C)ccn1 | 84% (active)
CC(C)c1cc(C(C)C)c(O)c(C([O-])[O-])c1.CC(C)c1cc(C(C)C)c(O)c(C([O-])[O-])c1.CC(C)c1cc(C(C)C)c(O)c(C([OH2+])[OH2+])c1.CC(C)c1cc(C(C)C)c(O)c(C([OH2+])[OH2+])c1.[Cu+2].[Cu+2].[OH3+].[OH3+] | 65%
Cc1cc(I)ccc1N | 91% (active)
CC(Br)C(=O)c1ccc2cc(Br)c3ccccc3c2c1 (stereo not given) | 0%

Compound | growth inhibition
O=C(Nc1ccccc1)OCCc1ccc(Cl)c(Cl)c1 | 66%
O=Cc1cccc2ccc3ccccc3c12 | 94% (active)
O=[N+]([O-])CC(SCc1ccccc1)c1ccc2c(c1)OCO2 (stereo not given) | 98% (active)
CC1(Cl)CC(O)C2(CC1Br)C1(C)OC1C1OC1(Br)C2(C)C (stereo not given) | 73% (active)
Cc1cc(O)cc(O)c1N=Nc1ccc([N+](=O)[O-])cc1 | 18%
CCCCCCCCCCCCCC[N+](C)(CC(=O)[O-])Cc1ccccc1 (stereo not given) | 99% (active)
CC1=NN(c2cccc(Cl)c2)C(=O)C1 | -44%
CC(=O)OCc1ccc(O)c(C=O)c1 | 6%
Cc1ccc2ccc3cccc4ccc1c2c34 | 37%
Cc1nc(-[n+]2nc(-c3ccncc3)nn2-c2ccccc2)sc1C | 48%
C(CCSC1=NCCN1)CSC1=NCCN1 (tested in a mixture with another compound) | 99% (active)
CCCCCCCCCCC(=O)Cl | 9%
COC1C=COC2(C)Oc3c(C)c(O)c4c(c3C2=O)/C(=N/C2CCC(O)OC2C)C=C(NC(=O)/C(C)=C\C(=O)C2CC2C(O)C(C)C(O)C(C)C(OC(C)=O)C1C)C4=O (stereo not given) | 10%
S=c1[nH]nc(Nc2ccc(Cl)cc2)s1 | -17%
O=C1CSC(/C=C/c2ccccc2)N1c1ccc(-c2ccc(-n3c(-c4ccccc4)nc4ccccc4c3=O)cc2)cc1 (stereo not given) | 22%
O=C1C=CC(=O)N1c1ccc2c(c1)Cc1cc(NC(=O)C(F)(F)F)ccc1-2 | 71% (active)
Brc1ccc(-c2cc3c(cc2C2SCCS2)OCO3)cc1 | 14%
Oc1ccc2ccccc2c1C(c1ccc(Cl)cc1)c1c(O)ccc2ccccc12 | 55%
C[CH2][Sn]([CH2]C)([O]C(=O)C(OC(C)=O)c1ccccc1)[O]C(=O)C(OC(C)=O)c1ccccc1 (stereo not given) | 67%
Cc1ccc2ccc(O)cc2c1 | -11%
